Compounds without any hit were thinned out: in the full panel of roughly 83,000, 20% have a hit.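 96-well plates, one dose, 48 hours. Percent growth reported; active if below 10.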 Active and inactive are the calls of the source.
Tested on: IGROV1 ovarian
Assay: NCI-60 one-dose screen, 48 h (100 = growth as untreated, 0 = no growth, -100 = all killed)
Details: 10 µM
Experimental: Growth inhibition of the IGROV1 human tumor cell line is measured as a screen for anti-cancer activity. Cells are grown in 96 well plates and exposed to the test compound for 48 hours. Compounds are tested at a single concentration, which is 10^-5 M for most compounds. The reported endpoint is percent growth (GI% or GIPRCNT), where numbers from 0 - 100% represent growth inhibition, and numbers from -100% - 0 represent cell death. For example, a value of 40 represents 60% growth inhibition. A value of 0 means no net growth occurred over the course of the experiment. A value of -40 indicates 40% of cells at the beginning of the experiment died by the end of the experiment. A value of -100 means all cells are dead at the end of the experiment.
NCI-60 Human Tumor Cell Lines Screen was performed using the standard one-dose NCI protocol, which is described in more detail at https://dtp.cancer.gov/discovery_development/nci-60/default.htm.
Compounds with GIPRCNT values below 10 were considered active. Activity score was based on GIPRCNT using the following formula: […]
Score is 0 for GIPRCNT values of 100 or above, 50 for GIPRCNT values of 0, and 100 for GIPRCNT values of -100.

Row | Structure (SMILES) | growth
1 | CC(=O)Nc1ccc(-n2cnc3cc(-c4ccc(O)cc4)ccc32)cc1F | 35.9% (inactive)
2 | N#Cc1ccc(NC(=O)CSc2ccc(-c3ccc(Br)cc3)nn2)cc1 | 74.6% (inactive)
3 | Nc1nc(-c2ccccc2)cs1 | 63.7% (inactive)
4 | CCC(C)S(=O)(=O)c1oc(-c2ccc(C)cc2)nc1S(=O)(=O)c1ccccc1 (stereo not given) | -92.9% (active)
5 | COC[C@@H](CC(C)C)N=C1NC(=O)/C(=C/c2ccc3ncsc3c2)N1 | 8.22% (active)
6 | O=C(c1ccc(Cl)cc1)C1[C@H](c2ccc(Br)cc2)[C@@H](c2ccccc2)NC12C(=O)Nc1ccc(Cl)cc12 (stereo not given in full) | -72.4% (active)
7 | COc1ccc2[nH]c(O)c(N=NC(=O)COc3ccc(NC(=O)Nc4ccc(Cl)c(Cl)c4)cc3)c2c1 | -4.72% (active)
8 | COc1ccccc1C(=O)NNC(=O)CSc1nc2c(c(=O)[nH]1)CCCC2 | 92.5% (inactive)
9 | CC(C)CCSc1nc(NC2CC2)c(C#N)c(-c2ccc(C(C)C)cc2)n1 | 113% (inactive)
10 | COc1ccc(-c2ccc(/C=N/NC(=O)c3[nH]c4ccc(Br)cc4c3-c3ccccc3)o2)cc1 | 64.6% (inactive)
11 | CC(=O)NNc1ccc2nnc(-c3ccc(Br)cc3)n2n1 | 105% (inactive)
12 | O=S(=O)(Nc1ncccn1)c1ccc(-n2c(-c3ccccc3)nc(-c3ccccc3)c2-c2ccccc2)cc1 | 103% (inactive)
13 | COc1ccc(-c2cc(-c3cc(C(=O)c4ccccc4)n4ccc(C)cc34)nc(N)c2C#N)cc1 | 79.1% (inactive)
14 | O=C(c1ccc(O)cc1)C1[C@H](c2ccccc2Br)[C@@H](c2ccccc2)NC12C(=O)Nc1ccc(Br)cc12 (stereo not given in full) | 18.4% (inactive)
15 | Cc1noc2c(Cc3ccccc3)nn(CC(=O)N/N=C/c3ccc(Br)cc3)c(=O)c12 | 53.4% (inactive)
16 | CC(=O)NS(=O)(=O)c1ccc(NC(=O)CSC2=NC(c3ccccc3)C(C(C)=O)=C(C)N2)cc1 (stereo not given) | 108% (inactive)
17 | CC(=O)Nc1ccc(-c2cn(-c3cccc(C(=O)Nc4ccc(Cl)c(C(F)(F)F)c4)c3)nn2)cn1 | -54% (active)
18 | O=C(COc1ccc(NC(=O)Nc2ccc(Cl)cc2)cc1)N=Nc1c(O)[nH]c2ccc([N+](=O)[O-])cc12 | 79.5% (inactive)
19 | Cc1cc(C)nc(NS(=O)(=O)c2ccc(N/C(N)=N/c3nccc(-c4cccs4)n3)cc2)n1 | 72.6% (inactive)
20 | O=c1oc2ccc(-c3ccc(F)cc3F)cc2c(=O)n1-c1ccc(F)c(Cl)c1 | 13% (inactive)

Row | Structure (SMILES) | growth
21 | Cc1ccc(-c2cc(C(=O)N=Nc3c(O)[nH]c4ccc(Br)cc34)c3ccccc3n2)cc1 | 52.9% (inactive)
22 | O=C1NC(=NC23CC4CC(CC(C4)C2)C3)N/C1=C\c1ccc2ncccc2n1 | -6.63% (active)
23 | COc1ccc(OC)c(/C=N/NC(=O)c2ccc3nc(-c4ccc(Cl)cc4)[nH]c3c2)c1 | 92.2% (inactive)
24 | CN1C(=O)N(C)C2SC(N/N=C/c3ccc(F)cc3)=NC21 (stereo not given) | 46% (inactive)
25 | C/C(=N\N=C\c1ccc(Cl)c([N+](=O)[O-])c1)c1ccc2c(c1)Nc1ccccc1S2 | 60.3% (inactive)
26 | COc1cccc(/C=N/NC(=O)c2ccc3nc(-c4ccc(Cl)cc4)[nH]c3c2)c1O | -77.2% (active)
27 | COc1cc(NC(=O)CSc2nnc(-c3ccc4nc(-c5ccc(Cl)cc5)[nH]c4c3)o2)cc(OC)c1OC | 73.8% (inactive)
28 | NC(=Nc1ccc(OCCCCCCCCn2ccnn2)cc1)c1ccccc1 | 28.9% (inactive)
29 | O=c1[nH]c2ccc(Cl)cc2cc1CSc1ccc(Nc2nccc(-c3ccc(Cl)cc3)n2)cc1 | 84.7% (inactive)
30 | CCOP(=O)(OCC)O[C@H]1CC[C@]2(C)[C@H]3CC[C@@H]4[C@@H]([C@](C)(O)CCC=C(C)C)CC[C@@]4(C)[C@]3(C)CC[C@H]2C1(C)C | 55% (inactive)
31 | COc1cc(C2CC(c3ccc(C)cc3)=Nc3c(N)nc(N)nc3N2)ccc1Oc1nc(Nc2ccc(F)cc2)nc(N(C)C)n1 (stereo not given) | 53.8% (inactive)
32 | O=c1c2ccccc2nc(COc2ccccc2)n1/N=C/c1ccc(N2CCCC2)cc1 | 97.2% (inactive)
33 | Cc1cccc(-c2nc(Nc3ccccc3C(=O)O)c3ccccc3n2)c1 | 59.2% (inactive)
34 | O=C(NO)c1ccc(CNC(=O)[C@H]2Cc3c([nH]c4ccccc34)[C@H](c3ccc(Cl)cc3)N2)cc1 | -24.6% (active)
35 | CCCCOc1ccc(Nc2nc3ccccc3nc2Nc2ccc(OCCCC)cc2)cc1 | 108% (inactive)
36 | CN(C)c1ccc(/C=C/C(=O)c2ccc(NC(=O)CN3C(=O)NC(C)(c4ccccc4)C3=O)cc2)cc1 (stereo not given) | 86.7% (inactive)
37 | N#Cc1c(NC(=O)c2ccc(C(F)(F)F)c(Cl)c2)sc2c1CCC(=O)C2 | -35.3% (active)
38 | CCCS(=O)(=O)c1oc(-c2ccc(F)cc2)nc1S(=O)(=O)c1ccc(F)cc1 | 74.9% (inactive)
39 | CCOc1ccc2ncc(C#Cc3cncc(C(=O)Nc4ccc(CN5CCN(C)CC5)c(C(F)(F)F)c4)c3)n2n1 | -58.2% (active)
40 | N#Cc1c(-c2ccc(Cl)cc2)cc(-c2ccccc2)nc1OCc1ccccc1 | 87% (inactive)
